Assay results taken from PubChem BioAssay AID1159580 (chemical genetic matrix, 2015).
Among all 5,500 compounds or so, about 2,000 (36%) were called active. Inconclusive results (about 18%) are left out. Cut-off read from the data, not from the text of the source: active = normalized growth mostly below about 0.91 (no sharp cut-off); inconclusive = no clear call, values can overlap the other calls; inactive = mostly above about 0.92. This is one part of the list.

Experiment: chemical genetic growth profiling, strain panel (AID 1159580);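 note: tested at 20 µM; growth read once vehicle control cultures reached saturation at 30 °C; 1 = growth at the plate median or of vehicle wells; lower values mean less growth of the strain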
Conditions: S. cerevisiae deletion strains, growth OD
[1] = locus YAL013W, strain DEP1, hits give low values
[2] = locus YBR229C, strain ROT2, hits give low values
[3] = locus YCL061C, strain MRC1, hits give low values
[4] = locus YDL101C, strain DUN1, hits give low values
[5] = locus YDL134C, strain PPH21, hits give low values
[6] = locus YDR150W, strain NUM1, hits give low values
[7] = locus YEL061C, strain CIN8, hits give low values
[8] = locus YGR078C, strain PAC10, hits give low values
[9] = locus YHR030C, strain SLT2, hits give low values
[10] = locus YHR087W, strain rtc3, hits give low values
[11] = locus YJL187C, strain SWE1, hits give low values
[12] = locus YJR043C, strain POL32, hits give low values
[13] = locus YJR075W, strain HOC1, hits give low values
[14] = locus YKL190W, strain CNB1, hits give low values
[15] = locus YLR039C, strain RIC1, hits give low values
[16] = locus YLR058C, strain SHM2 (second series), hits give low values
[17] = locus YLR085C, strain ARP6, hits give low values
[18] = locus YLR262C, strain YPT6, hits give low values
[19] = locus YML094W, strain GIM5, hits give low values
[20] = locus YMR219W, strain ESC1, hits give low values
[21] = locus YMR263W, strain SAP30, hits give low values
[22] = locus YNL153C, strain GIM3, hits give low values
[23] = locus YNL298W, strain CLA4 (second series), hits give low values
[24] = locus YNL322C, strain KRE1, hits give low values
[25] = locus YNR030W, strain Alg12, hits give low values
[26] = locus YPL055C, strain LGE1, hits give low values
[27] = locus YPL241C, strain CIN2, hits give low values
[28] = locus YPR135W, strain CTF4, hits give low values
[29] = locus YMR307W, strain GAS1, hits give low values
[30] = locus YNL128W, strain TEP1, hits give low values

Measured: normalized growth

S=C1NCN(CCN2CCCC2)CN1
inactive: [1] 1 | [2] 0.996 | [3] 0.988 | [4] 0.984 | [5] 0.975 | [6] 0.96 | [7] 1.03 | [8] 0.997 | [9] 1.04 | [10] 1.04 | [11] 1.01 | [12] 0.986 | [13] 0.997 | [14] 0.977 | [15] 0.991 | [16] 1.01 | [17] 0.98 | [18] 0.972 | [19] 1 | [20] 1.01 | [21] 1 | [22] 0.993 | [23] 0.987 | [24] 0.995 | [25] 0.994 | [26] 1.01 | [27] 0.973 | [28] 0.962

CCCCCCCCCCCCN1CNC(=S)NC1
inactive: [6] 0.846 | [15] 0.985 | [16] 0.988 | [18] 1.01 | [24] 0.956
active: [1] 0.804 | [2] 0.81 | [3] 0.68 | [4] 0.652 | [5] 0.451 | [7] 0.441 | [8] 0.813 | [9] 0.291 | [10] 0.767 | [11] 0.688 | [12] 0.727 | [13] 0.858 | [14] 0.515 | [17] 0.141 | [19] 0.513 | [20] 0.786 | [21] 0.782 | [22] 0.801 | [23] 0.325 | [25] 0.419 | locus YOL006C, strain TOP1, hits give low values 0.123 | [26] 0.541 | [27] 0.484 | [28] 0.382

Cn1c2c(c(=O)n(C)c1=O)CN(CCCCCCO)CN2
inactive: [1] 1 | [2] 1.01 | [3] 1.01 | [4] 1 | [5] 1.02 | [6] 0.982 | [7] 1.01 | [8] 0.999 | [9] 1.07 | [10] 1 | [12] 0.99 | [13] 1.01 | [14] 0.994 | [15] 1.02 | [16] 1 | [17] 1.1 | [18] 1.03 | [19] 1.05 | [20] 1 | [21] 1 | [29] 1.04 | [30] 1.01 | [22] 0.999 | [23] 1.1 | [24] 0.998 | [25] 1.04 | [26] 1.02 | [27] 1.05 | [28] 1.02

Cc1ccc(C(=O)Nc2ccc(S(=O)(=O)O)c3cc(S(=O)(=O)O)cc(S(=O)(=O)O)c23)cc1NC(=O)c1cccc(NC(=O)Nc2cccc(C(=O)Nc3cc(C(=O)Nc4ccc(S(=O)(=O)O)c5cc(S(=O)(=O)O)cc(S(=O)(=O)O)c45)ccc3C)c2)c1
inactive: [1] 1.03 | locus YAL021C, strain ccr4, hits give low values 1.03 | locus YAL026C, strain drs2, hits give low values 1 | locus YAL030W, strain snc1, hits give low values 1.01 | locus YAL040C, strain CLN3, hits give low values 0.968 | locus YBL061C, strain skt5, hits give low values 1.01 | locus YBR009C, strain hhf1, hits give low values 0.98 | locus YBR023C, strain chs3, hits give low values 1.04 | locus YBR171W, strain sec66, hits give low values 1.03 | locus YBR231C, strain swc5, hits give low values 1.02 | locus YBR279W, strain paf1, hits give low values 1.02 | locus YCL011C, strain gbp2, hits give low values 1.02 | locus YCL016C, strain dcc1, hits give low values 1.03 | locus YCL061C, strain MRC1 (second series), hits give low values 1 | [3] 1.03 | locus YCL069W, strain vba3, hits give low values 1.01 | locus YCR088W, strain abp1, hits give low values 1.01 | locus YDL005C, strain med2, hits give low values 1.02 | locus YDL040C, strain nat1, hits give low values 1.01 | locus YDR001C, strain nth1, hits give low values 1.01 | locus YDR069C, strain doa4, hits give low values 1.02 | locus YDR137W, strain rgp1, hits give low values 1.05 | [6] 0.998 | locus YDR159W, strain sac3, hits give low values 1 | locus YDR195W, strain ref2 1.02 | locus YDR297W, strain sur2, hits give low values 1.01 | locus YDR334W, strain swr1, hits give low values 1.03 | locus YDR335W, strain msn5, hits give low values 1.02 | locus YDR363W, strain ESC2, hits give low values 1.01 | locus YDR392W, strain spt3, hits give low values 0.975 | locus YEL003W, strain gim4, hits give low values 1.01 | locus YEL037C, strain rad23, hits give low values 1.01 | locus YEL061C, strain CIN8 (second series), hits give low values 1.01 | locus YER002W, strain NOP16, hits give low values 1.03 | locus YER015W, strain faa2, hits give low values 0.999 | locus YER016W, strain bim1, hits give low values 1.01 | locus YER111C, strain swi4, hits give low values 1.03 | locus YER155C, strain BEM2 (second series), hits give low values 1.03 | locus YFR010W, strain ubp6, hits give low values 1.01 | locus YGL167C, strain pmr1, hits give low values 1.01 | locus YGL173C, strain kem1, hits give low values 1.02 | locus YGL227W, strain vid30, hits give low values 1.03 | locus YGL240W, strain doc1, hits give low values 1.04 | locus YGL253W, strain hxk2, hits give low values 1.03 | locus YGR229C, strain SMI1, hits give low values 1.04 | locus YHR013C, strain ard1, hits give low values 1.05 | locus YHR027C, strain rpn1, hits give low values 1.03 | [9] 1.11 | locus YHR079C, strain IRE1, hits give low values 1.1 | locus YHR142W, strain chs7, hits give low values 1.04 | locus YJL092W, strain hpr5, hits give low values 1.02 | locus YJL095W, strain BCK1 (second series), hits give low values 1.01 | locus YJL095W, strain BCK1, hits give low values 1.09 | locus YJL115W, strain asf1, hits give low values 1.03 | locus YJL129C, strain trk1, hits give low values 1.07 | locus YJL154C, strain vps35, hits give low values 1.03 | locus YJL164C, strain tpk1, hits give low values 1 | locus YJL166W, strain qcr8, hits give low values 1.03 | [11] 1.02 | locus YJR066W, strain TOR1, hits give low values 0.998 | [13] 1.01 | locus YKL160W, strain elf1, hits give low values 1.05 | locus YKR026C, strain gcn3, hits give low values 1.02 | locus YKR091W, strain srl3, hits give low values 1.01 | locus YLL001W, strain dnm1, hits give low values 1.07 | locus YLL026W, hits give low values 1.01 | locus YLL041C, strain sdh2, hits give low values 1.02 | locus YLR027C, strain aat2, hits give low values 1.02 | locus YLR113W, strain HOG1, hits give low values 1.12 | locus YLR221C, strain rsa3, hits give low values 1.03 | locus YLR258W, strain gsy2, hits give low values 1 | locus YLR262C, strain YPT6 (second series), hits give low values 1.04 | locus YLR320W, strain mms22, hits give low values 1.07 | locus YLR342W, strain FKS1, hits give low values 1.02 | locus YLR357W, strain rsc2, hits give low values 1.03 | locus YLR370C, strain arc18, hits give low values 1.03 | locus YLR384C, strain iki3, hits give low values 1.01 | locus YML120C, strain ndi1, hits give low values 1.04 | locus YMR058W, strain fet3, hits give low values 1.03 | locus YMR125W, strain sto1, hits give low values 1.06 | locus YMR129W, hits give low values 1.01 | locus YMR205C, strain PFK2, hits give low values 1.06 | locus YMR231W, strain pep5, hits give low values 1.01 | [29] 0.993 | locus YNL071W, strain lat1, hits give low values 1.02 | [30] 1.01 | locus YNL175C, strain NOP13, hits give low values 1.02 | locus YNL183C, strain NPR1, hits give low values 1 | locus YNL197C, strain WHI3, hits give low values 1 | locus YNL209W, strain ssb2, hits give low values 1.02 | locus YNL224C, strain SQS1, hits give low values 1.02 | locus YNL248C, strain rpa49, hits give low values 1.06 | locus YNL322C, strain KRE1 (second series), hits give low values 1.03 | [24] 1.04 | locus YNR049C, strain mso1, hits give low values 1.01 | locus YOR001W, strain rrp6, hits give low values 0.967 | locus YOR070C, strain gyp1, hits give low values 1.02 | locus YOR080W, strain dia2, hits give low values 1.01 | locus YOR083W, strain WHI5 (second series), hits give low values 0.997 | locus YOR083W, strain WHI5, hits give low values 1.04 | locus YOR106W, strain vam3, hits give low values 1.05 | locus YOR231W, strain MKK1, hits give low values 1.11 | locus YOR265W, strain rbl2, hits give low values 1.01 | locus YOR270C, strain vph1, hits give low values 1.11 | locus YOR290C, strain snf2, hits give low values 1.06 | locus YPL051W, strain arl3, hits give low values 1.05 | [26] 1.02 | locus YPL078C, strain atp4, hits give low values 1.06 | locus YPL106C, strain sse1, hits give low values 1.01 | locus YPL240C, strain hsp82, hits give low values 1.01 | [27] 1 | locus YPL256C, strain CLN2, hits give low values 1.14

CSc1c(-c2ccccc2)c(N)nn1S(=O)(=O)c1ccccc1
inactive: [1] 0.99 | [2] 0.982 | [3] 0.993 | [4] 0.978 | [5] 0.998 | [6] 0.979 | [7] 0.967 | [8] 0.98 | [9] 0.913 | [10] 0.973 | [12] 1.01 | [13] 0.971 | [15] 0.836 | [16] 0.996 | [17] 0.849 | [18] 0.901 | [19] 0.944 | [20] 1 | [21] 0.983 | [29] 0.815 | [30] 0.97 | [22] 1 | [23] 0.907 | [24] 0.987 | [25] 0.951 | [26] 0.994 | [27] 0.943 | [28] 0.945
active: [11] 0.0597
